LASV entry inh: inhibitors of Lassa virus binding or cell entry. Lassa virus pseudotype entry inhibition, cell reporter. Potency, µM (titrated, usually from 37.9 µM), actives largely listed as inhibitors. 300,000 tested, 1.2% active; calls by dose curve; tested in HEK293 cells; note: nearly all actives have a fitted effect of over 50% in size
Marburg entry inh: inhibitors of Marburg virus binding or cell entry; Marburg virus pseudotyped entry inhibition, cell reporter; Potency, µM (highest dose often 37.8 µM), usual class: inhibitors; 300,000 tested, 1.8% active; AID 540276; calls by dose curve; tested in HEK293 cells
Vaccinia mCherry: vaccinia inhibition (mCherry reporter); Potency, µM (titrated, usually from 36.5 µM), actives largely listed as inhibitors; 310,000 tested, 0.63% active; Vaccinia virus mCherry reporter infection, fluorescence; calls by dose curve; tested in A549 cells; note: nearly all actives have a fitted effect of over 35% in size
VACV Venus inh: inhibitors of vaccinia virus (Venus reporter); Vaccinia virus Venus reporter expression, fluorescence; Potency, µM (top dose mostly 36.5 µM), usual class: inhibitors; 330,000 tested, 0.46% active; AID 720580; calls by dose curve; tested in A549 cells; note: nearly all actives have a fitted effect of over 30% in size
Numbers stand for hits. Rows were chosen to be rich in hits. Some 2.5% of all compounds tested hit in one or more screens of this group.

What do the screens show for `Cc1c(Cl)ccc2c(C(N)=O)cc(-c3ccccn3)nc12`?
LASV entry inh: inactive; Marburg entry inh: inconclusive; Vaccinia mCherry: inactive; VACV Venus inh: inactive

Results for CCOC(=O)c1cnc(-n2nc(C)cc2C)nc1NNc1cc(-c2ccccc2)nc(C)n1 ?
LASV entry inh: inactive; Marburg entry inh: inactive

What do the screens show for `Cc1ccc2ccc(C(Nc3ccccn3)c3ccccc3)c(O)c2n1` (stereo not given)?
LASV entry inh: inconclusive; Marburg entry inh: inactive; Vaccinia mCherry: inconclusive; VACV Venus inh: inactive

Results for C=C(C)[C@@H]1CC=C(CN2CCN(Cc3ccccc3)CC2)CC1 ?
LASV entry inh: inconclusive; Marburg entry inh: 10µM; Vaccinia mCherry: inconclusive; VACV Venus inh: inactive

How did O=C(Cc1ccc(Cl)c(Cl)c1)NC1CCCCCC1 do in these assays?
LASV entry inh: inconclusive; Marburg entry inh: inactive; Vaccinia mCherry: inactive; VACV Venus inh: inactive

What do the screens show for `COc1ccc(OC)c(-c2cc(Cl)c3c(c2)CC(CNC(=O)[C@@H]2CCCN2C(C)=O)O3)c1` (stereo not given in full)?
Vaccinia mCherry: inactive; VACV Venus inh: inactive

What do the screens show for `Cc1ccc(/C=C/c2nc3ccccc3[nH]2)cc1`?
LASV entry inh: 2.2µM; Vaccinia mCherry: inactive; VACV Venus inh: inactive

Results for CC(=O)Nc1ccc(/C=C/c2sc3ccccc3[n+]2CCCCI)cc1 ?
Vaccinia mCherry: inactive; VACV Venus inh: inactive

How did O=S(=O)(c1ccc(F)cc1)N1CCN(c2nc(-c3ccccc3)nc3ccccc23)CC1 do in these assays?
Vaccinia mCherry: inactive; VACV Venus inh: inactive

Results for O=C(NN=Cc1ccc(N(CCCl)CCCl)cc1)C(=O)c1c[nH]c2ccccc12 ?
LASV entry inh: 6.3µM; Marburg entry inh: 4.5µM; Vaccinia mCherry: inactive; VACV Venus inh: inactive

What do the screens show for `CN(CCCCCC(=O)/C=N\O)Cc1ccccc1`?
Marburg entry inh: inactive

What do the screens show for `CC(=O)CSc1ccc(-c2nc3ccccc3[nH]2)cn1`?
LASV entry inh: inconclusive; Marburg entry inh: 6.3µM; Vaccinia mCherry: inactive; VACV Venus inh: inactive

Results for COc1ccc(CN2CCOc3ccc(CN4CCC(O)CC4)cc3C2)c(OC)c1OC ?
Vaccinia mCherry: inactive; VACV Venus inh: inactive

How did CCN(CC)CCc1c(C)[nH]c(C(=O)OCc2ccccc2)c1C do in these assays?
LASV entry inh: inactive; Marburg entry inh: 26µM; Vaccinia mCherry: inactive; VACV Venus inh: inactive

How did O=C(c1ccco1)N(Cc1cc2cc3c(cc2nc1N1CCOCC1)CCC3)CC1CCCO1 (stereo not given) do in these assays?
Vaccinia mCherry: inactive; VACV Venus inh: inactive

Results for O=C(O)CCCCCn1c(SCC(=O)c2ccc(O)c(O)c2)nc2ccsc2c1=O ?
LASV entry inh: inconclusive; Marburg entry inh: inactive; Vaccinia mCherry: inactive; VACV Venus inh: inactive

How did CCCc1nc2oc3c(NCCN(C)C)ncnc3c2c2c1CCCC2 do in these assays?
LASV entry inh: 16µM; Marburg entry inh: inconclusive

Results for Cc1ccc(Nc2nc3c(c(=O)[nH]2)CCCC3)cc1 ?
LASV entry inh: inactive; Marburg entry inh: inactive; Vaccinia mCherry: inactive; VACV Venus inh: inactive

What do the screens show for `CC(/C=N/n1c(C2CCCCC2)n[nH]c1=S)=C\c1ccccc1`?
LASV entry inh: 18.3µM; Marburg entry inh: inconclusive

Results for CCN(CC)S(=O)(=O)c1ccc(N2CCOCC2)c(NS(=O)(=O)c2ccc(C(C)C)cc2)c1 ?
LASV entry inh: inactive; Marburg entry inh: inactive; Vaccinia mCherry: inactive; VACV Venus inh: inactive

What do the screens show for `O=C(NC(NC(=S)Nc1ccccc1Cl)C(Cl)(Cl)Cl)c1cccc(Cl)c1` (stereo not given)?
LASV entry inh: inconclusive; Marburg entry inh: inconclusive; Vaccinia mCherry: 13µM; VACV Venus inh: inconclusive

What do the screens show for `O=C(Nc1ccc(Cl)c(S(=O)(=O)N2CCOCC2)c1)c1ccc2c(c1)OCO2`?
LASV entry inh: inconclusive; Marburg entry inh: 10µM; Vaccinia mCherry: inactive; VACV Venus inh: inactive

Results for COc1ccc2cc3cc(C(=O)NCc4ccco4)oc3nc2c1 ?
LASV entry inh: inconclusive; Marburg entry inh: inactive

How did CCN(CC)S(=O)(=O)c1ccc(N2CCOCC2)c(NS(=O)(=O)c2cc(C(C)(C)C)ccc2C)c1 do in these assays?
LASV entry inh: 8.9µM; Marburg entry inh: inconclusive; Vaccinia mCherry: inactive; VACV Venus inh: inconclusive

What do the screens show for `Cc1cccc(Nc2nc(NCc3ccco3)nc(N)c2[N+](=O)[O-])c1`?
LASV entry inh: inconclusive; Marburg entry inh: 5.6µM; Vaccinia mCherry: inactive; VACV Venus inh: inactive

Results for O=C(NCCc1ccccc1)C(c1cccs1)N(C(=O)c1csnn1)C1CC1 (stereo not given) ?
LASV entry inh: inactive; Marburg entry inh: inactive

What do the screens show for `COc1cccc(N2CC(O)=C(c3nc4ccccc4c(=O)[nH]3)C2=N)c1`?
LASV entry inh: inconclusive; Marburg entry inh: inconclusive; Vaccinia mCherry: inconclusive; VACV Venus inh: 2.82µM

Screening data from PubChem BioAssay.
